Screening results deposited in PubChem by National Center for Advancing Translational Sciences (NCATS).
A selection: hits, their analogues and other compounds. The true share with any hit is near 1.3%.
p53 reactivator = mutant p53 re-activation in reporter cells. H1299 p53-A138V BP100-luciferase reporter, luminescence, 24 h. 320,000 compounds, 0.063% hits. Potency, µM (titrated, usually from 92.2 µM), inactives show at the top dose activity change, positive = activation, usual class: activators. AID 504706; further: potency means the concentration at half of the fitted maximal effect; % of control where 0% means no effect; nearly all actives have a fitted effect of over 45% in size
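p53-null H1299 cells stably carrying temperature-sensitive p53-A138V and a BP100-luciferase reporter were pinned with compounds (4-point, 1:5 series) and held 24 hrs at 37 deg C. Luminescence was read 10 min after detection reagent.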
IL-2 act = activators of IL-2 | IL-2 activation reporter assay, cell-based qHTS; stimulated with anti-CD3/CD4/CD28 beads; in transgenic mouse T cells | 360,000 compounds, 0.065% hits | AID 652025 | activation, % (series mostly up to about 46 µM); in the data active means activation above about 50%; inconclusive means mostly about 30% to 49%; further: 0% is about no effect
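Unstimulated transgenic mouse T cells; 60-min compound exposure; bead-based TCR/CD4/CD28 stimulation; 18 h culture, 37 degrees C; dual fluorescence (EGFP, DsRed) plate cytometry.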
TCR activator = activators of T cell receptors. primary human leukocytes, anti-CD3, IL-2 HTRF, 48 h. Potency, µM (series often up to 9.22 µM), for inactives: top-dose activation of IL-2 secretion, actives largely listed as activators. 330,000 tested, under 10 active; further: % of control where 0% means no effect
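48 hr co-incubation of compounds, a-CD3 beads and primary human leukocytes; IL-2 quantified homogeneously by HTRF with anti-IL-2 K and d2 conjugates.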
BRCA1 expr up = activators of BRCA1 expression; MCF7-BRCA1-FFLuc reporter, luminescence, 48 h; response scale: scaled: vehicle 0%, 10 µM genistein 100%; Potency, µM (doses to about 46.1 µM), for the others: top-dose activation, hits mostly activators; 380,000 compounds, 1.1% hits; further: potency means the concentration at half of the fitted maximal effect; nearly all actives have a fitted effect of over 80% in size
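48 h compound treatment of MCF7-BRCA1-FFLuc cells (phenol-red free MEM, 37 °C), then 15 min with luciferase substrate and luminescence imaging.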
Mito fusion yeast = blocks mitochondrial division or promotes mitochondrial fusion. S. cerevisiae fusion-defective mutant growth rescue, CellTiterGlo 48 h. Potency, µM (series often up to 46.1 µM), for inactives: top-dose growth rescue (activation), hits mostly activators. 320,000 compounds, 0.23% hits; further: potency means the concentration at half of the fitted maximal effect; % of control where 0% means no effect; nearly all actives have a fitted effect of over 45% in size
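Temperature-sensitive fusion-defective S. cerevisiae (e.g. fzo1-1, mgm1-5) were grown with compound in YPEG medium (3% ethanol, 3% glycerol) for 48 hours at 37C. Growth rescue was measured as viability by CellTiterGlo luminescence after 10 minutes at ambient.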
Numbers without * were called inactive; ? = inconclusive; · = not tested or not shown; ! = not active in a repeat; [ ] = dose if it differs, or a comment. Unless noted, the call rests on the fitted dose curve; in most records, active means well fitted curve in the direction sought with a large enough effect; inconclusive means small, poorly fitted or top-dose-only effect, or another doubt; inactive means no such curve, though single readings can be large; an effect the other way counts as inactive or inconclusive.

SMILES | p53 reactivator | IL-2 act | TCR activator | BRCA1 expr up | Mito fusion yeast
COC(=O)/C(=C\c1ccc(O)cc1)c1nc2ccccc2[nH]1 | 2% | 1 | -6% | -7% | -2%
O=C(CSc1nnc(-c2cccc(Br)c2)o1)N1CCNC1=O | 22% | -1 | -104% | 10µM* | ·
O=c1oc(CCCO)cc2ccc(Br)cc12 | 6% | 2 | 0% | 12% | ·
N#C/C(=C/c1ccc(-c2ccc(S(N)(=O)=O)cc2)o1)C(=O)Nc1ccccc1 | -8% | ? | 0%[46.1 µM] | -23% | -1%
COc1cc(/C=C/c2nc3ccccc3c(=O)[nH]2)cc(OC)c1OC | 7% | -3 | -223% | -7% | -2%
O=C(Nc1ccccc1)C1C2CCCCC21 (stereo not given) | · | 0 | 0% | 57% | 0%
COc1cccc(NC(=O)Nc2cccs2)c1 | ? | 0 | 2%[46.1 µM] | 13µM* | 1%
O=C(c1cccc(Cl)c1Cl)N(Cc1ccco1)Cc1cccs1 | · | · | · | -18% | ·
O=C(NCc1ccccn1)Nc1ccc(Br)cc1Cl | 9% | 1 | -3% | 11µM* | -2%
COc1ccc(OC)c(C(Cc2ccnc3ccccc23)Cc2ccnc3ccccc23)c1 | · | · | · | -57% | ·
O=C(O)CSc1ncnc2sc(-c3ccccc3)cc12 | 0% | -1 | 10% | 16% | 1%
O=c1[nH]c(SCc2ccccc2)ncc1S(=O)(=O)c1ccccc1 | · | · | · | 0% | ·
CN1N/C(=C\c2ccccc2)N=C2C(=O)N(C)C(=O)N=C21 | · | · | · | -53% | ·
COc1ccc(C(=O)OC(C)C(=O)NC(C)CCc2ccccc2)cc1[N+](=O)[O-] (stereo not given) | -6% | -1 | 10% | -15% | 1%
O=C(NCCCc1ccccc1)c1ccc([N+](=O)[O-])cc1Cl | ? | -2 | 0% | 10µM* | -5%
CN1CCSc2ccc(C(=O)Nc3cc(F)ccc3F)cc21 | ? | -1 | 4% | 13µM* | 6%
Brc1ccc(CSc2ncnc3nc[nH]c23)cc1 | 24% | -1 | 5%[46.1 µM] | 15% | 13µM*
CCOc1ccccc1NC1(c2ccccc2)C(=O)c2ccccc2C1=O | · | · | · | 14% | ·
Cc1ccc(/C=N/n2nnnc2N)cc1 | · | 0 | -1% | 6.3µM* | ·
O=C(COc1ccc(Cl)cc1Cl)Nc1ccc(Cl)cn1 | 33% | -1 | 3% | 11µM* | 3%
CCc1ccccc1NC(=O)N1CCN(c2cc(-c3noc(C)n3)ccc2C)CC1 | · | · | · | -6% | ·
C=CCN1CCN(C(=O)CSc2ccccc2)CC1 | · | 0 | · | 11µM* | 0%
CCOC(=O)N1CCN(C(=O)CN2C(=O)/C(=C\c3cccc(OC)c3)SC2=S)CC1 | · | · | · | 7% | ·
CCOc1ccc(C(=O)NCCc2sc(-c3ccc(OC)c(OC)c3)nc2C)cc1 | · | · | · | 47% | ·
CCOC(=O)c1cc(-c2nnc(-c3ccc(Cl)cc3)o2)c(C)nc1C | 4% | 3 | 11% | -1% | 1%
SMILES | p53 reactivator | IL-2 act | TCR activator | BRCA1 expr up | Mito fusion yeast
COc1ccc(CN=C2Nc3ccccc3CS2)cc1 | 10µM* | -1 | 20% | ? | -2%
O=C(NCc1cccc(Cl)c1)c1ccc(-c2cccnc2)c2ccoc12 | · | 0 | · | 48% | ·
Cc1c(Cl)cccc1NS(=O)(=O)c1ccc(-c2cnc(C3CC3)o2)cc1 | · | · | · | -62% | ·
CN(C)c1ccc(C=Nc2ccc(N(C)C)cc2)cc1 | 40µM* | -1 | ? | -37% | -6%
COc1ccc(C)cc1Nc1n[n+](-c2ccccc2)c(-c2ccc(NC(C)=O)cc2)s1 | 6% | -1 | 3% | -1% | -1%
O=C(NCCCN1CCN(c2ccccc2F)CC1)c1ccc2nc(N3CCCCC3)sc2c1 | · | · | · | 16% | ·
CCN(CC)c1cc(C)c2cc(NC(=O)/C=C/c3ccccc3OC(C)C)ccc2n1 | · | · | · | -6% | ·
CC(C)n1cnc2cc(NCc3ccco3)ccc21 | 10% | 0 | · | 10µM* | -2%
CC(C)C(=O)c1cc2c(cc1NC(=O)c1ccccc1F)OCCO2 | · | · | · | · | -6%
C#CCn1cc(/C=N/Nc2nc3ccccc3[nH]2)c2ccccc21 | 14µM* | -4 | 11%[46.1 µM] | -50% | 10%
CN(C)c1ccc(N=Nc2ccc(/C=C/c3ccnc4ccccc34)cc2)cc1 | · | · | · | 46% | ·
Cc1cc(NC(=O)c2ccc(NC(=O)C3CCCO3)cc2)ccc1Br (stereo not given) | ? | 1 | -12% | 1.1µM* | -14%
Cc1cccc(NC(=O)c2cccnc2)c1C | · | 1 | 20% | 10% | 0%
O=C(/C=C/c1ccccc1)Nc1ccc(Br)cn1 | 0% | 0 | -4% | 1.4µM* | -7%
Cc1ccc(S(=O)(=O)N2CCOCC2)cc1NC(=O)COC(=O)c1ccco1 | · | 81* | · | -1% | ·
COCCn1c(C)cc(/C=C2/SC(=O)N(C(C)C(=O)OC)C2=O)c1C (stereo not given) | 10% | 0 | 2% | ? | -4%
O=C(CCCN1CCC(O)(c2cccc(C(F)(F)F)c2)CC1)c1ccc(F)cc1 | · | 0 | 0% | -20% | 23µM*!
CN(C)C(=S)SCC(=O)Nc1ccc(Cl)cc1Cl | 18% | 1 | -2%[46.1 µM] | 10µM* | 7%
COc1ccc2[nH]cc(C(=O)CNc3nccs3)c2c1 | · | · | · | -9% | ·
Cc1cccc(-c2noc(-c3ccc(NCc4cccnc4)c([N+](=O)[O-])c3)n2)c1 | · | · | · | 0% | ·
COc1cc(/C=C2\C(=O)N(c3cccc(C(=O)O)c3)N=C2C)ccc1OCc1ccccc1 | · | -1 | · | 7.1µM* | ·
Cc1nnc(SCC(=O)Nc2nsc(-c3ccc(C(C)(C)C)cc3)n2)s1 | ? | -3 | -1% | 1.1µM* | 0%
O=C(Nc1ccc([N+](=O)[O-])cc1)Nc1ccon1 | -31% | -5 | 8% | -30% | -9%
C/C(=N\NC(=O)c1ccccc1)c1ccccc1Br | ? | 4 | 1%[46.1 µM] | 11µM* | -4%
O=S(=O)(NCCNCC=Cc1ccc(Br)cc1)c1cccc2cnccc12 | · | · | · | -41% | ·
SMILES | p53 reactivator | IL-2 act | TCR activator | BRCA1 expr up | Mito fusion yeast
Cc1cc(N/N=C/c2cccc(Cl)c2)nc(-n2nc(C)cc2C)n1 | -7% | 0 | 2% | -75% | 6%
CCN(CC)C1=CC2=CC(=C(C#N)C#N)CCC2CC1 (stereo not given) | -5% | 102* | 7%[46.1 µM] | -21% | -2%
CCCc1c(C)c2ccc(OCC(C)=O)cc2oc1=O | ? | -1 | 1% | 5.6µM* | 3%
C=CCN=Cc1c(C)[nH]n(-c2ccccc2)c1=O | ? | -5 | -8% | 13µM* | -1%
O=C1CC(c2cc(F)cc(F)c2)c2cc3c(cc2N1)OCO3 (stereo not given) | · | · | · | -4% | ·
COc1ccc(-c2nc3c(=O)n(C)c(=O)nc-3n(C)n2)cc1 | · | · | · | -78% | ·
COc1ccc(/C=C/C(=O)NC(=S)N2CCN(c3ccccc3OC)CC2)cc1 | 18% | 0 | 0% | 4µM* | 0%
